Screening results: PubChem BioAssay, National Center for Advancing Translational Sciences (NCATS)
IL-1B inflam inh – inflammasome signaling inhibition, IL-1 beta readout; THP-1 LPS/ATP IL-1B secretion, AlphaLISA, 16 h; stronger effect = lower value; AID 743279; activity change, % at 57.5 µM; 4.7% of 360,000 active; in the data active means activity change below about -50%; inconclusive means mostly about -30% to -49%; further: on the % scale 0 is the no-effect control and ±100 the full control effect
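THP-1 cells pretreated 1 hr with compounds (up to 57.5 uM final), then stimulated with LPS (250 ng/mL final) plus ATP (1.25 mM final); secreted IL-1B measured by AlphaLISA after 16 hr, decreased signal indicating inhibition.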
D3 antag – antagonists of human D3 dopamine receptor; P35462; D3R cells, DiscoveRx beta-arrestin luminescence, antagonist mode; stronger effect = lower value; max response, negative = inhibition, %; 2.5% of 360,000 active; AID 652054; in the data active means max response below about -50%; inconclusive means no clear call, values can overlap the other calls; further: on the % scale 0 is the no-effect control and ±100 the full control effect
Target sequence (P35462 whole entry, looked up): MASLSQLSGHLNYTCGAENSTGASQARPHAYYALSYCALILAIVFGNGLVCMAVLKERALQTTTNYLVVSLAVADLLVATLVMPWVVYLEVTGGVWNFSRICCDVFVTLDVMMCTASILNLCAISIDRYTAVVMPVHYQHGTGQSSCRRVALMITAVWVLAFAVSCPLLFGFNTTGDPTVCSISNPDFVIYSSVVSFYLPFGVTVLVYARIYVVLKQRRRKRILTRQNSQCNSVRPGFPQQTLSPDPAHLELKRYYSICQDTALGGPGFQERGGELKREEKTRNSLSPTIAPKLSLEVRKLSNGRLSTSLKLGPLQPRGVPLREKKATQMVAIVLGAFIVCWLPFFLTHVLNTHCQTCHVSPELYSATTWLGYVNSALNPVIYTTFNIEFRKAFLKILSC
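Cells plated overnight at 1500 cells/well, then exposed to library compounds with dopamine controls for 90 minutes at 37 degrees C. DiscoveRx reagent added for 30–60 minutes at room temperature; luminescence read, quantitative HTS format.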
DT40 TDP1 CPT – growth inhibition of DT40 Tdp1-/-;hTDP1 cells with camptothecin (screen for TDP1 inhibitors) | chicken DT40 Tdp1-/-;hTDP1 cells + 20 nM CPT, ATP luminescence, 48 h | Potency, µM (highest dose often 46.2 µM), inactives show top-dose activity change, negative = growth inhibition, usual class: inhibitors | 12% of 420,000 active | AID 686979; further: potency means the concentration at half of the fitted maximal effect; on the % scale 0 is the no-effect control and ±100 the full control effect; nearly all actives have a fitted effect of over 55% in size
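Chicken DT40 Tdp1-/- cells stably complemented with human TDP1 were seeded at 400 cells/well in medium containing 20 nM camptothecin, exposed to pin-transferred compounds, and grown at 37 °C for at least 48 hr. Viability was read as ATP luminescence.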
TDP1 cell noCPT – qHTS for Inhibitors of human tyrosyl-DNA phosphodiesterase 1 (TDP1): qHTS in cells in absence of CPT; DT40 Tdp1-/- hTDP1 cells, no CPT, ATP luminescence, 48 h; Potency, µM (titrated, usually from 46.2 µM), for inactives: top-dose activity change, negative = growth inhibition, actives largely listed as inhibitors; 15% of 420,000 active; AID 686978, 2013; further: potency means the concentration at half of the fitted maximal effect; on the % scale 0 is the no-effect control and ±100 the full control effect; nearly all actives have a fitted effect of over 55% in size
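Chicken DT40 Tdp1-/- cells stably complemented with human TDP1 were seeded at 400 cells/well with DMSO in place of 20 nM camptothecin. After compound pinning, cells grew at least 48 hr at 37 °C; viability read by CellTiter-Glo luminescence.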
ClpP mod – qHTS Assay for Activators of ClpP | ATP-dependent Clp protease proteolytic subunit (Bacillus subtilis (strain 168)), P80244 | purified B. subtilis ClpP, FRET peptide cleavage, 20 min | Potency, µM (top dose mostly 57.5 µM), without a hit: at the highest dose activity change, negative = active | 1.9% of 340,000 active; active means well fitted falling curve with a large enough effect; inconclusive means small, poorly fitted or top-dose-only effect; inactive means no such curve, though single readings can be large or run the other way; further: potency means the concentration at half of the fitted maximal effect; the source files actives as falling curves though it sought activators and does not explain the sign; nearly all actives have a fitted effect of over 65% in size
Target sequence (P80244 whole entry, looked up): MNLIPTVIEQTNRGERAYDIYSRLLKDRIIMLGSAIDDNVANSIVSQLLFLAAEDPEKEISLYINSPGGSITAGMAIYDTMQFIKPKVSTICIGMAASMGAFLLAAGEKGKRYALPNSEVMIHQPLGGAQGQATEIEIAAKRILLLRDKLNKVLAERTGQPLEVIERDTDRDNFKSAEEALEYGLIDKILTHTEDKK
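Purified B. subtilis ClpP, 10 microg/mL final in Tris/HCl pH8 with KCl, BSA, glycerol and Tween-20, cleaved an Abz/nitrotyrosine-quenched decapeptide. Fluorescence (ex 320, em 430) was read at 0 and 20 min at room temperature. Delta was normalized to 5.8 microM ADEP and DMSO/no-enzyme controls.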
DRD3 agonist – agonists of human D3 dopamine receptor | 0.58% of 410,000 active | P35462 | D3R DiscoveRx beta-arrestin cells, luminescence, 90 min | max activation, %; in the data active means max activation above about 30%; further: 0% is about no effect
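Cells at 1500/well, incubated overnight, then treated with pinned compounds (dopamine as control) for 90 min at 37 degrees C. DiscoveRx reagent added for 30 - 60 minutes at room temperature; luminescence read.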
Active calls of the source: *; ? = inconclusive; nt = no result given. The list is not random: actives were taken first. Their share in the collection is about 21%. Unless noted, the call rests on the fitted dose curve; in most records, active means well fitted inhibition curve with a large enough effect; inconclusive means small, poorly fitted or top-dose-only effect; inactive means flat fitted curve, though single readings scatter.

SMILES | IL-1B inflam inh | D3 antag | DT40 TDP1 CPT | TDP1 cell noCPT | ClpP mod | DRD3 agonist
O=C(COC(=O)c1ccco1)Nc1ccccc1[N+](=O)[O-] | 22 | -1 | 8% | 9% | nt | 5
O=C(NCc1cccnc1)/C(=C\c1ccc(-c2cccc(Cl)c2)o1)S(=O)(=O)c1ccccc1 | -105* | -50* | 4.6µM* | 5.2µM* | -11% | -32
NC(=O)c1ccccc1NC(=O)COC(=O)C1(c2ccccc2)CC1 | -4 | -7 | -15% | -18% | -7% | 8
CCCSc1ncc(Cl)c(C(=O)Nc2c(C(=O)c3ccc(F)cc3)oc3ccccc23)n1 | nt | nt | 19% | -6% | -2% | 0
Cc1ccc([C@H]2C[C@@H](O)[C@H](n3cc(-c4ccc(F)cc4)nn3)CN2Cc2cccs2)cc1 | -15 | -3 | ? | ? | -1% | -1
CCOc1ccc2nc(SC3CC(=O)N(c4ccc(OC)cc4)C3=O)sc2c1 (configuration not stated) | -4 | 6 | 2.9µM* | 4.6µM* | 1% | -3
CN(C)Cc1ccccc1-c1cncnc1Nc1ccncc1 | nt | nt | -6% | -17% | nt | nt
N#Cc1ccccc1/C=N/Nc1nc(-c2ccccc2)c2cc(Br)ccc2n1 | ? | -4 | ? | ? | -1% | 3
CCN(CC(=O)Nc1ccccc1C(F)(F)F)C(=O)C1CCC1 | 15 | 11 | -1% | 9% | 2% | 5
Cc1c(-c2cccc(Cl)c2)nc2ccccc2c1C(=O)OC/C(O)=C(\C#N)c1nc2ccccc2[nH]1 | 7 | -24 | 15µM* | 21µM* | -2% | 3
Cc1ccc(C)c(N2CCN(C(=O)C3CCN(S(=O)(=O)c4ccc5[nH]c(=O)oc5c4)CC3)CC2)c1 | nt | nt | 23µM* | 26µM* | 0% | 0
CC(=O)c1cccc(-c2ccc3c(c2)C(C)(Cc2ccccc2F)C(=O)N3)c1 (configuration not stated) | 82 | 50 | 26µM* | 18µM* | -4% | 1
CCOC(=O)c1ccc(NC(=O)C(CC)Sc2nc3ncccc3o2)cc1 (configuration not stated) | nt | nt | -26% | ? | 36% | -18
COc1ccccc1N=C1SC(C(=O)Nc2cccc(Cl)c2Cl)C(N)=C1C(N)=O (configuration not stated) | -23 | -11 | 2.9µM* | 3.3µM* | nt | 7
Cc1cc(/C=C(/C#N)c2nc3ccccc3[nH]2)c(C)n1-c1cccc([N+](=O)[O-])c1 | -62* | -17 | 16µM* | 13µM* | -2% | -32
O=[N+]([O-])c1ccc(-c2ccc(/C=N/Nc3nc(N4CCCCC4)nc(N4CCCCC4)n3)o2)cc1 | 14 | 15 | ? | 21µM* | nt | 10
Cc1cccc(N2CCN(C(=O)c3cc4c(=O)n(C)c5ccccc5c4s3)CC2C)c1 (configuration not stated) | nt | nt | ? | 2.3µM* | 2% | 7
COC(=O)c1c(N)n(-c2ccc(OC)c(OC)c2)c2nc3ccccc3nc12 | nt | nt | 5.8µM* | 9.2µM* | -5% | -1
COc1ccccc1N1CCN(Cc2cc(=O)oc3ccccc23)CC1 | 19 | 6 | ? | ? | 2% | 6
CCCCN(CC)CCNC(=O)c1cc2c(=O)oc3ccc(C)cc3c2s1 | nt | nt | ? | ? | ? | -6
NC(=O)Cn1nc(-c2ccccc2)nc1-c1ccccc1 | 14 | 3 | 13% | -8% | 1% | 18
O=C(c1ccc(S(=O)(=O)NCC2CCCO2)cc1)N1CCc2ccccc21 (configuration not stated) | 8 | 11 | 21µM* | 21µM* | 2% | 7
CCCN(CCC)Cc1c(C(=O)N/N=C/CCc2ccccc2)nnn1-c1nonc1N | -1 | 10 | 3% | -2% | nt | 16
CS(=O)(=O)c1ccc(C(=O)NCC2(N3CCCCC3)CCCCC2)cc1 | 6 | 11 | -5% | -9% | -1% | -11
CC(=O)NC(c1ccc(F)c(F)c1)c1nc(-c2cccc(C(C)C)c2)cs1 (configuration not stated) | ? | -7 | 16µM* | 23µM* | -3% | 5
SMILES | IL-1B inflam inh | D3 antag | DT40 TDP1 CPT | TDP1 cell noCPT | ClpP mod | DRD3 agonist
CC(=O)Oc1cc2c(cc1Cl)C1(CC(c3ccccc3Cl)O2)CC(C)(C)NC(=S)N1 (configuration not stated) | -24 | -26 | 3.3µM* | 2.6µM* | -3% | -1
CCOc1cccc(CN2CCC(n3nccc3NC(=O)C3CC3)CC2)c1O | 12 | -12 | -9% | -21% | -28% | 0
Cc1ccc(-c2nc(CS(=O)CC(=O)N3CCN(c4ccccc4)CC3)c(C)o2)cc1 (configuration not stated) | -25 | -3 | 23µM* | 15µM* | -1% | -19
Cc1oc(C(=O)O)cc1COc1ccc2c(C)cc(=O)oc2c1 | -5 | -20 | 18% | -5% | ? | -3
CCCc1nn2c(=O)cc(COc3cccc(NC(=O)c4ccco4)c3)nc2s1 | 0 | 14 | -24% | -13% | -2% | -3
COc1ccccc1/C=C1\SC(=S)N(CCC(=O)NNC(=O)c2ccccc2O)C1=O | 18 | 4 | ? | ? | -3% | 1
Cc1sc2nc(CSCC(=O)Nc3ccc(Cl)cc3F)[nH]c(=O)c2c1C | -4 | -18 | 3% | -4% | 3% | -6
CCOC(=O)c1c(C)n(C)c2ccc(OCC(O)CNC(CC)CO)cc12 (configuration not stated) | ? | 15 | -10% | -15% | -4% | 5
O=[N+]([O-])c1ccc2c(c1N1CCCCC1)=NC1(CCCCC1)[N+]=2[O-] | 3 | -22 | 21µM* | 21µM* | nt | -7
COc1ccc(-c2nc3ccc(NC(=O)CO)cc3c(=O)n2Cc2cccc(Cl)c2)cc1COc1ccc(NC(C)=O)cc1 | nt | nt | 11µM* | 13µM* | ? | nt
OCC1(CCOc2ccccc2)CCN(Cc2cc(Cl)ccc2O)CC1 | ? | -6 | ? | -28% | 0% | -11
O=C1C(Cl)=C(N2CCCC2)C(=O)N1c1ccc(F)cc1 | 3 | 18 | ? | -16% | 25µM* | -1
Cc1ccc(C(=O)N/C(=C\c2ccc(-c3ccc([N+](=O)[O-])cc3)o2)C(=O)NC2CCS(=O)(=O)C2)cc1 (configuration not stated) | -18 | -6 | 21µM* | ? | 1% | -1
C[C@H]1CN([C@@H](C)CO)S(=O)(=O)c2ccc(C#Cc3ccccn3)cc2O[C@@H]1CN(C)C(=O)C1CC1 | -3 | 15 | ? | 16µM* | -3% | 2
